Hit rate of the full screen: of about 52,000 compounds, about 1,700 (3.3%) were called active. Rule as the data show it: active = survival mostly below about 52% (no sharp cut-off); inactive = mostly above about 56%. The list comes from a sample in which actives are over-represented; it also holds similar structures and randomly drawn compounds.

In the assay the test system is Wild type. Nature of the assay: S. aureus survival, RN4220 and DeltatarO strains – OD600, teichoic acid synthesis inhibitors, primary screen (AID 463173). As to conditions: S. aureus RN4220 wild type/DeltatarO growth, OD600, 18 h, active compounds read low, screened at 18.75 µg/mL (by protocol).
Turning to `CC(C)CC(=O)Nc1ccc(C(=O)OCc2cc(=O)n3nc(C(C)C)sc3n2)cc1`, the survival was 138% (inactive).
The value for `COc1ccc(C2C(=O)N(C3CCCCCC3)CC(=O)N2Cc2ccccc2)cc1` (centres undefined) was 67% (inactive); that for `Cc1ccc(-c2cc3ncc(C(=O)c4cc([N+](=O)[O-])ccc4O)cn3n2)cc1` was 15% (active).
The value for `CC1=C(c2ccc(C(C)C)cc2)S(=O)(=O)NC1=NCc1ccccc1Br` was 82% (inactive); that for `COc1ccccc1CNS(=O)(=O)c1ccc(-c2cc(C(F)(F)F)on2)s1` was 73% (inactive); that for `COC(=O)c1sc(-c2ccccc2)cc1NC(=O)Nc1ccc(F)cc1` was 13% (active).
As to `CC(=O)Nc1ccc(C(=O)Nc2ccc3c(c2)N(C2CCCC2)C(=O)c2ccccc2S3)cc1`, the survival was -6% (active).
In the case of `Cc1sc(NC(=O)COc2ccc(C(C)(C)C)cc2)c(C(=O)OC(C)C)c1C`, the survival is 10% (active).
As to `CCN(CC)/C(=N/OCc1ccc(Cl)cc1Cl)c1nonc1N`, the survival is 100% (inactive).
In the case of `CC(C)(C)C1CCc2c(sc(NC(=O)c3ccccc3F)c2C(=O)N2CCCCC2)C1` (centres undefined), the survival was -3% (active).
The figure for `CCCN1C(=O)CN(C2CCCCCC2)C(=O)C1c1ccc(OCC)c(OC)c1` (centres undefined) is 120% (inactive); for `Cc1ccc(NC(=O)N2CC3CCCN3c3ccccc32)cc1Cl` (centres undefined) it is 83% (inactive).
The figure for `COc1ccc(S(=O)(=O)N(Cc2ccccc2)Cc2nc3ccccc3c(=O)[nH]2)cc1` is 113% (inactive).
As for `Cc1ccccc1OCCCn1c(CCNC(=O)C2CCCCC2)nc2ccccc21`, the survival was 65% (inactive).
The figure for `Cc1cccc(C(=O)Nc2cccc(OCc3cc(=O)n4cccc(C)c4n3)c2)c1` is 76% (inactive); for `CCc1ccc(NC(=O)C2CCN(S(=O)(=O)c3cccc(-c4noc(C)n4)c3)CC2)cc1` it is 90% (inactive).
With `COc1ccc(N(Cc2cccs2)C(=O)COc2cccc(C)c2C)cc1`, the survival is 12% (active).
Regarding `O=C(CCCn1c(=O)[nH]c2ccc(Br)cc2c1=O)N1CCN(c2cccc(Cl)c2)CC1`, the survival was 6% (active).
As for `FC(F)(F)c1cccc(-c2nnn3c2nc(NC2CCCCC2)c2ccccc23)c1`, the survival is 28% (inactive).
Turning to `C=Cc1ccc(Cn2nc(-c3ccc(C)cc3)ccc2=O)cc1`, the survival is 57% (inactive).
The value for `COC(=O)c1sc2cccc(F)c2c1S(=O)(=O)N1CCN(c2ccccc2OC)CC1` was 47% (inactive).
For the molecule `O=C(CSc1nnc(NC(=O)C2CC2)s1)Nc1ccccc1F`, the survival was 108% (inactive).
The value for `O=C(c1ccc(F)cc1)n1nc(-c2ccccc2)nc1NCc1ccco1` was 9% (active); that for `Cc1ccc(C(C)C)c(OCC(=O)Nc2ccc(-c3nc4ncccc4o3)cc2C)c1` was 69% (inactive).
Take `O=C(CSc1nc2cc(C(=O)NC3CCCC3)ccc2c(=O)n1CC1CCCO1)c1cccc(Cl)c1` (centres undefined): the survival was -3% (active).
For the molecule `Cc1ccc(OCC(=O)Nc2cccc(-c3nc4ccccc4s3)c2)cc1`, the survival was 55% (inactive).
The figure for `O=C(Nc1cccc(Cl)c1)C(Cc1ccccc1)n1cccc1` (centres undefined) is 8% (active).
The figure for `CCOC(=O)c1cc(S(=O)(=O)Nc2cc(F)ccc2C)[nH]n1` is 75% (inactive); for `O=C(Nc1cccc(Br)c1)c1cc(-c2ccc3c(c2)OCCO3)on1` it is 80% (inactive).
For the molecule `CCOc1ccc(NC(=O)N2CCC(CN3CCc4ccccc4C3)CC2)cc1`, the survival is -3% (active).
With `Cc1ccc(-c2onc(C)c2C)cc1S(=O)(=O)NCc1ccco1`, the survival is 112% (inactive).
With `COc1ccc(C2C=C(c3ccccc3)Nc3nc(NS(=O)(=O)c4ccc(Cl)cc4)nn32)cc1` (centres undefined), the survival was 0% (active).
On to `Cc1ccc2nc(Cl)c3cc(C(=O)NC4CCCCC4)sc3c2c1`, for which the survival is 76% (inactive).
As for `COc1ccc(C2=C(Nc3ccc(Br)c(C)c3)c3ccccc3C2=O)cc1`, the survival was 20% (active).
The figure for `O=C(NCCc1ccccc1)c1cnn(-c2ccc(F)cc2)c1-n1cccc1` is 49% (inactive); for `COc1ccc(NCc2cc3cc4c(cc3n(CC(=O)Nc3cc(C)cc(C)c3)c2=O)OCO4)cc1` it is 60% (inactive).
The value for `O=C(Nc1cc(C(F)(F)F)ccc1Cl)c1cc(S(=O)(=O)NCc2ccccc2)ccc1F` was 14% (active); that for `COc1ccccc1C(=O)Nc1ccc2nc(SCC(=O)N(C)c3ccccc3)sc2c1` was 84% (inactive).
For the molecule `COc1ccc(-c2nnc(SCC(=O)Oc3c(C)cccc3C)o2)cc1OC`, the survival is 117% (inactive).
Consider `COc1cccc(NC(=O)Cn2c(=O)n(CCCCC(=O)NCc3ccc4c(c3)OCO4)c(=O)c3ccccc32)c1`, for which the survival is 92% (inactive).
Take `COc1ccc(NC(=O)c2noc3c2CCCC3)cc1Cl`: the survival was 82% (inactive).
The figure for `FC(F)(F)c1cccc(Nc2c3c(nc4ccc(Cl)cc24)CCC3)c1` is 5% (active); for `CCCCOc1ccc(S(=O)(=O)Nc2ccc(-c3ccc(N4CCCCCC4)nn3)cc2)cc1` it is 75% (inactive).
On to `CCc1ccc(-n2nc(C)c3c(C(=O)Nc4cc(OC)cc(OC)c4)cc(C)nc32)cc1`, for which the survival was 66% (inactive).
Take `CCN(CC)C(=O)c1sc(NC(C)=O)c(C(=O)OC)c1C`: the survival is 108% (inactive).
The figure for `COc1ccc(-c2nc(CNC(=O)Nc3ccccc3)c(C)o2)cc1` is 84% (inactive); for `CCOc1ccc(-c2c(C)nn3c(C)c(C(=O)NCCN(C)C)cnc23)cc1OCC` it is 87% (inactive); for `CCOC(=O)N1CCN(Cc2nc3cc(NC(=O)c4ccc(F)cc4)ccc3n2C(C)C)CC1` it is 86% (inactive).
The figure for `CC(C)OCCCNC(=O)C(=O)Nc1ccc2nc3n(c(=O)c2c1)CCCCC3` is 99% (inactive); for `CCOc1cc(C(=O)Nc2cccc3cccnc23)cc(OCC)c1OCC` it is 23% (inactive).
With `COc1ccc(-c2nc(C)c(CCNS(=O)(=O)c3cc(Cl)ccc3Cl)s2)cc1`, the survival is 87% (inactive).
The value for `CCN(c1ccc(C)cc1C)S(=O)(=O)c1nnc(NC(=O)c2ccc(F)cc2)s1` was 20% (inactive); that for `COc1cccc(Cn2c(CNC(=O)C(C)C)nc3cccnc32)c1` was 80% (inactive).
The figure for `CN(C)N1C(=O)CC(N2CCCC2)C1=O` (centres undefined) is 101% (inactive); for `Cc1ccc2c(=O)cc(C(=O)Nc3nc4ccc(Cl)cc4s3)oc2c1` it is 65% (inactive); for `Cc1ccc(C)c(N2CCN(c3nc4ccc(C(=O)c5ccccc5)cc4n4cnnc34)CC2)c1` it is 100% (inactive).
Consider `COc1cc2c(=O)c(C(=O)c3ccc(C)c(C)c3)cn(Cc3ccccc3F)c2cc1OC`, for which the survival was 127% (inactive).
With `Nc1c(-c2nc(-c3ccc4c(c3)OCO4)cs2)c2ccccn2c1C(=O)c1ccccc1`, the survival is 86% (inactive).
`Cc1ccc(S(=O)(=O)NCC(c2ccc(N(C)C)cc2)N2CCc3ccccc32)cc1` (centres undefined): the survival was -2% (active).
The figure for `O=C(CN1C(=O)COc2ccc(S(=O)(=O)N3CCOCC3)cc21)NCc1ccc(Cl)cc1` is 78% (inactive).
Turning to `CCCCNC(=O)c1sc2ncccc2c1-n1cccc1`, the survival is 47% (inactive).
Regarding `CCN(CC)c1ccc(C2Nc3ccccc3-c3cc(C)nn32)cc1` (centres undefined), the survival is -1% (active).
The figure for `Cc1c(Cl)cccc1NC(=O)CCS(=O)(=O)c1ccc2c(c1)CC(C)N2C(=O)C1CC1` (centres undefined) is 85% (inactive).
The figure for `CCS(=O)(=O)NCCc1sc2nc(-c3ccc(OC)cc3)nn2c1C` is 71% (inactive); for `Cc1ccc(Nc2c(-c3ccsc3)nc3cccc(C)n23)cc1` it is 19% (inactive).
With `CC(=O)Nc1cccc(NC(=O)c2c(-c3ccccc3)c(-c3ccccc3)nn(C)c2=O)c1`, the survival is 85% (inactive).
The value for `CC(=O)Nc1ccc(S(=O)(=O)N2CCC(C)CC2)cc1` was 112% (inactive).
The value for `CCC(Sc1ccc2nnc(CCNS(=O)(=O)c3ccc(OC)cc3)n2n1)C(=O)OC` (centres undefined) was 84% (inactive); that for `O=C(CSc1ncc(S(=O)(=O)c2ccc(Cl)cc2)c(=O)[nH]1)Nc1cccc(C(F)(F)F)c1` was 78% (inactive); that for `Cc1ccc(CNS(=O)(=O)c2cc(Br)cc3c2N(C(=O)C2CC2)CC3)cc1` was 66% (inactive).
In the case of `CC(C)c1ccc(Nc2c(-c3ccco3)nc3ccccn23)cc1`, the survival was 33% (inactive).
Turning to `CCS(=O)(=O)N1CCc2cc(C(=O)NC(C)c3ccccc3)ccc21` (centres undefined), the survival is 90% (inactive).
As for `CCOC(=O)c1oc2c(c1C)-c1nn(Cc3cccc(Cl)c3)cc1CC2`, the survival was 66% (inactive).
The value for `COC(=O)c1ccccc1NC(=O)Cn1c(=O)n(-c2cccc(OC)c2)c(=O)c2c(C)c(C(=O)N(C)C)sc21` was 121% (inactive); that for `COc1ccc(NC(=O)c2cc3c(=O)n(Cc4cccnc4)ccc3nc2C)cc1Cl` was 124% (inactive); that for `Cc1ccc(N2CCN(c3cc(C)nc4c(-c5ccc(Cl)cc5)c(C)nn34)CC2C)cc1` (centres undefined) was 14% (active).
The value for `Cc1cc2ccccc2n1-c1ccc(C(=O)N2CCC(C(=O)NCc3ccc(Cl)cc3)CC2)s1` was 63% (inactive); that for `CC1CCCCN1c1nc(-c2ccc(C(C)(C)C)cc2)nc2ccccc12` (centres undefined) was 1% (active); that for `Cc1ccc(Nc2nc(N)nc(CSc3nc4ccccc4s3)n2)cc1` was 32% (inactive).
The figure for `Cc1cccc(C)c1OC(=O)CSc1nnc(-c2cccs2)o1` is 83% (inactive); for `CCCN(CCC)CC(O)Cn1cc(/C=C/C(=O)c2ccc(Br)cc2)c2ccccc21` (centres undefined) it is 85% (inactive); for `Cc1ccn2cc(CNC(=O)c3cccc(C(F)(F)F)c3)nc2c1` it is 86% (inactive).
`CCN(CC)S(=O)(=O)c1cc(-c2onc(C)c2C)ccc1OC`: the survival was 87% (inactive).
With `Cc1ccc(CSCC(=O)N2CCN(c3ccccc3F)CC2)cc1`, the survival is 45% (inactive).
The value for `CC1CN(C(=O)CCC(=O)NCc2ccccc2)c2cc(Cl)ccc2O1` (centres undefined) was 92% (inactive); that for `Clc1ccc(Nc2c(-c3ccccc3Cl)nc3ccc(Cl)cn23)cc1` was 25% (inactive); that for `CCOC(=O)C1=C(C)NC(=O)NC1c1c(O)ccc2ccccc12` (centres undefined) was 111% (inactive).
On to `Cc1cc(C)cc(OC(=O)c2cc(-c3ccc(Cl)cc3)on2)c1`, for which the survival is 87% (inactive).
The figure for `Cc1c(Cl)cccc1-n1c(SCC(=O)NCc2ccccc2)nc2n[nH]c(C)c2c1=N` is 134% (inactive).
